Here are results for 155 variants from a collection of fitness landscapes (doi:10.1126/science.1257360).

B1: PhoQ; a variant is named by its letters at X, in order, P23837 (parent)
chain: MKKLLRLFFPLSLRVRFLLATAAVVLVLSLAYGMVALIGYSVSFDKTTFRLLRGESNLFYTLAKWENNKLHVELPENIDKQSPTMTLIYDENGQLLWAQRDVPWLMKMIQPDWLKSNGFHEIEADVNDTSLLLSGDHSIQQQLQEVREDDDDAEMTHSVAVNVYPATSRMPKLTIVVVDTIPVELKSSYMVWSWFIYVLSANLLLVIPLLWVAAWWSLRPIEALAKEVRELEEHNRELLNPATTRELTSLVRNLNRLLKSERERYDKYRTTLTDLTHSLKTPLXXLQXXLRSLRSEKMSVSDAEPVMLEQISRISQQIGYYLHRASMRGGTLLSRELHPVAPLLDNLTSALNKVYQRKGVNISLDISPEISFVGEQNDFVEVMGNVLDNACKYCLEFVEISARQTDEHLYIVVEDDGPGIPLSKREVIFDRGQRVDTLRPGQGVGLAVAREITEQYEGKIVAGESMLGGARMEVIFGRQHSAPKDE

The full ranking holds about 140,000 sequences; the median of “enrichment ratio after two sorts for PhoP signalling” is about 0, and the highest 2% start at about 11. Only a selection was taken, and the highest values are over-represented in it overall.

The variants in the test derive from B1. In words: enrichment ratio after two sorts for PhoP signalling (ratio (wild type AVST 3.29)); higher = more functional. The conditions noted are these: with PhoP (E. coli).
With ERYW, the enrichment ratio was no more than 0.25.

Take TEFV: the enrichment ratio stood at 8.47.

As for FYGK, the enrichment ratio is no more than 0.25.

FRYA: the enrichment ratio is no more than 0.25.

Consider WKER, for which the enrichment ratio is no more than 0.25.

On to FREH, for which the enrichment ratio is no more than 0.25.

As for EDQF, the enrichment ratio was no more than 0.25.

Consider PKWA, for which the enrichment ratio was no more than 0.25.

As for MNPT, the enrichment ratio was no more than 0.25.

Take WRCA: the enrichment ratio is no more than 0.25.

For GWPN, the enrichment ratio was no more than 0.25.

Regarding AEVM, the enrichment ratio turned out to be 46.8.

AETE: the enrichment ratio stood at 8.78.

Turning to AETM, the enrichment ratio was no more than 0.25.

Consider AESK, for which the enrichment ratio was no more than 0.25.

As to AETS, the enrichment ratio worked out at 20.8.

Turning to AEHF, the enrichment ratio is no more than 0.25.

Regarding AETF, the enrichment ratio is 9.37.

Regarding AERM, the enrichment ratio is no more than 0.25.

Take AETV: the enrichment ratio turned out to be 22.9.

On to AEDV, for which the enrichment ratio is no more than 0.25.

Take AESF: the enrichment ratio worked out at 14.8.

With AEGM, the enrichment ratio was no more than 0.25.

Consider RWWL, for which the enrichment ratio was no more than 0.25.

Regarding RSVA, the enrichment ratio is no more than 0.25.

Turning to ECQN, the enrichment ratio was no more than 0.25.

Regarding VEAF, the enrichment ratio was no more than 0.25.

Turning to AEEL, the enrichment ratio is no more than 0.25.

In the case of AEQC, the enrichment ratio was found to be 16.

As for AETQ, the enrichment ratio is no more than 0.25.

Regarding AEKS, the enrichment ratio was no more than 0.25.

For AKQC, the enrichment ratio was no more than 0.25.

As to AEVL, the enrichment ratio worked out at 17.5.

For the variant AERL, the enrichment ratio is no more than 0.25.

On to AESC, for which the enrichment ratio amounted to 32.1.

On to AEFW, for which the enrichment ratio was no more than 0.25.

For the variant AEPC, the enrichment ratio is no more than 0.25.

For the variant AETW, the enrichment ratio came out at 11.3.

For AQQC, the enrichment ratio was no more than 0.25.

With YVCN, the enrichment ratio is no more than 0.25.

Consider DGHV, for which the enrichment ratio is no more than 0.25.

With VIEF, the enrichment ratio was no more than 0.25.

For the variant WKPN, the enrichment ratio is no more than 0.25.

Take EKAV: the enrichment ratio was no more than 0.25.

Take YTCK: the enrichment ratio was no more than 0.25.

On to STCI, for which the enrichment ratio amounted to 12.3.

As to SRPM, the enrichment ratio is no more than 0.25.

With STHE, the enrichment ratio was no more than 0.25.

As to STCS, the enrichment ratio came to 10.8.

As for STCE, the enrichment ratio was determined as 13.1.

Turning to SRCK, the enrichment ratio was no more than 0.25.

In the case of YTCE, the enrichment ratio was no more than 0.25.

For the variant STCA, the enrichment ratio was 7.48.

STCK: the enrichment ratio was 12.3.

In the case of SPPM, the enrichment ratio was no more than 0.25.

For STPM, the enrichment ratio is 15.9.

On to TPLS, for which the enrichment ratio was no more than 0.25.

For the variant QDRE, the enrichment ratio is no more than 0.25.

As for ICDP, the enrichment ratio was no more than 0.25.

For the variant QAMT, the enrichment ratio is no more than 0.25.

For QYWL, the enrichment ratio was no more than 0.25.

As for FCIR, the enrichment ratio is no more than 0.25.

Take RNQK: the enrichment ratio is no more than 0.25.

Regarding LNAP, the enrichment ratio was no more than 0.25.

On to THWI, for which the enrichment ratio was no more than 0.25.

Regarding YKPH, the enrichment ratio was no more than 0.25.

In the case of VKLF, the enrichment ratio was no more than 0.25.

Consider AGWK, for which the enrichment ratio was no more than 0.25.

As for HECH, the enrichment ratio came to 12.7.

For NRMH, the enrichment ratio is no more than 0.25.

Regarding TCCH, the enrichment ratio came out at 7.95.

As to TEMH, the enrichment ratio is 134.

For HRMH, the enrichment ratio was no more than 0.25.

In the case of VECH, the enrichment ratio was 24.1.

For the variant HECI, the enrichment ratio was 6.73.

Turning to GNCH, the enrichment ratio was determined as 3.45.

Regarding VFCH, the enrichment ratio was no more than 0.25.

On to GMCH, for which the enrichment ratio was 16.1.

In the case of GMMH, the enrichment ratio is no more than 0.25.

On to HECF, for which the enrichment ratio is no more than 0.25.

On to GFPY, for which the enrichment ratio was no more than 0.25.

On to DYYD, for which the enrichment ratio was no more than 0.25.

For EPTC, the enrichment ratio is no more than 0.25.

On to QQYH, for which the enrichment ratio was no more than 0.25.

For QHTA, the enrichment ratio is no more than 0.25.

Take ETDE: the enrichment ratio was no more than 0.25.

In the case of TECH, the enrichment ratio is 27.7.

Consider QECH, for which the enrichment ratio is no more than 0.25.

Consider YWCH, for which the enrichment ratio was no more than 0.25.

Consider HPCH, for which the enrichment ratio is no more than 0.25.

Regarding DMCH, the enrichment ratio was no more than 0.25.

With NECH, the enrichment ratio is 18.

As for MFCH, the enrichment ratio was no more than 0.25.

As to HVCH, the enrichment ratio is no more than 0.25.

For MECH, the enrichment ratio turned out to be 56.6.

For the variant FIVW, the enrichment ratio was no more than 0.25.

In the case of MRRQ, the enrichment ratio is no more than 0.25.

Consider KFHY, for which the enrichment ratio is no more than 0.25.

In the case of FGDH, the enrichment ratio was no more than 0.25.

Consider EQSM, for which the enrichment ratio is no more than 0.25.

Regarding YMLV, the enrichment ratio worked out at 0.756.

As to NWGV, the enrichment ratio was no more than 0.25.

Turning to AFIT, the enrichment ratio was no more than 0.25.

In the case of IIPL, the enrichment ratio is no more than 0.25.

Consider GITM, for which the enrichment ratio is 10.3.

On to GIGM, for which the enrichment ratio was 36.1.

On to GITH, for which the enrichment ratio is no more than 0.25.

GIMM: the enrichment ratio turned out to be 17.3.

In the case of GNMM, the enrichment ratio came out at 0.333.

As for GNGW, the enrichment ratio was no more than 0.25.

Take GIWM: the enrichment ratio is no more than 0.25.

In the case of GIGW, the enrichment ratio was determined as 16.

For the variant GNAH, the enrichment ratio is no more than 0.25.

Regarding GIYM, the enrichment ratio is no more than 0.25.

As for GIAH, the enrichment ratio was found to be 22.5.

Take GIHW: the enrichment ratio was no more than 0.25.

On to RCKT, for which the enrichment ratio was no more than 0.25.

For the variant KSCR, the enrichment ratio was no more than 0.25.

With YPKK, the enrichment ratio is no more than 0.25.

Take TDMP: the enrichment ratio was no more than 0.25.

Regarding PKYN, the enrichment ratio was no more than 0.25.

Consider IVYH, for which the enrichment ratio is no more than 0.25.

For the variant QMPA, the enrichment ratio was no more than 0.25.

With LKRS, the enrichment ratio is no more than 0.25.

KQPM: the enrichment ratio was no more than 0.25.

In the case of RNQP, the enrichment ratio is no more than 0.25.

In the case of WSPR, the enrichment ratio was no more than 0.25.

In the case of NEWG, the enrichment ratio was no more than 0.25.

On to IPQP, for which the enrichment ratio is no more than 0.25.

Take MNPP: the enrichment ratio is no more than 0.25.

With CSHW, the enrichment ratio was no more than 0.25.

With PKLP, the enrichment ratio was determined as 0.31.

FDCK: the enrichment ratio was no more than 0.25.

Turning to KLPV, the enrichment ratio is no more than 0.25.

As to GITF, the enrichment ratio came to 18.4.

On to GISA, for which the enrichment ratio worked out at 13.

With GNTF, the enrichment ratio is no more than 0.25.

For the variant GIGQ, the enrichment ratio was no more than 0.25.

Turning to GIHF, the enrichment ratio is no more than 0.25.

With GIGG, the enrichment ratio was no more than 0.25.

GNSA: the enrichment ratio was determined as 2.7.

As to GIMQ, the enrichment ratio stood at 11.4.

Take GILT: the enrichment ratio came out at 3.61.

With GISR, the enrichment ratio is no more than 0.25.

Take GIMT: the enrichment ratio was determined as 12.6.

On to GNMT, for which the enrichment ratio was no more than 0.25.

As for WKTM, the enrichment ratio was no more than 0.25.

RKLH: the enrichment ratio is no more than 0.25.

Regarding GFLH, the enrichment ratio is no more than 0.25.

As to TNCW, the enrichment ratio is no more than 0.25.

For the variant LAHQ, the enrichment ratio is no more than 0.25.

As for MIEG, the enrichment ratio is no more than 0.25.

As to RYNY, the enrichment ratio is no more than 0.25.

Consider GIVV, for which the enrichment ratio is 11.3.

For the variant WIVV, the enrichment ratio was no more than 0.25.
